Reference: PMC4552634, “A New Set of Chemical Starting Points with Plasmodium falciparum Transmission-Blocking Potential for Antimalarial Drug Discovery” (PLoS ONE, 2015)
Out of some 13,000 compounds screened, about 3,200 (25%) showed an effect of 50% or more. This is one part of the list.

Each compound was assayed on P. falciparum stage V gametocytes. Conditions: 48 h, 5 µM; inhibitor.
Parameters: BacTiter-Glo ATP luminescence viability of purified stage V gametocytes in 384-well plates, per cent inhibition versus DMSO

Structure (SMILES) | % Inhibition [%]
CN(C)c1c(CNCCCCCCNCc2ccc3ccccc3c2N(C)C)ccc2ccccc12 [TCMDC-137834] | 115.6
CN1CCN(c2ccnc3ccc(NC(=O)Nc4ccccc4Br)cc23)CC1 [TCMDC-139342] | 15.44
Cc1cccc2[nH]c(-c3cc(-c4cn[nH]c4)cnc3N)nc12 [TCMDC-133561] | -9.324
CCN(CC)CCNc1nc(C=Cc2ccc(Cl)cc2)nc2cc3ccccc3cc12 [TCMDC-125777] | 86.86
Cc1nc(NCc2ccccc2)cc(Nc2cc(NCc3ccccc3)nc(C)n2)n1 [TCMDC-137298] | 0.4033
Cc1nc(-c2nc(NCc3ccncc3)ncc2-c2ccsc2)sc1C [TCMDC-125359] | 15.84
CCNC(C)(C)CN(Cc1ccc(-c2ccc(C(F)(F)F)cc2)cc1)C(=O)Cn1c(SCc2ccc(F)cc2)nc(=O)c2c1CCC2 [TCMDC-140977] | 131.5
O=C(Nc1ccc2c(c1)OCO2)NC1CCN(c2ccnc(Nc3ccc(F)cc3)n2)C1 (stereo not drawn) [TCMDC-133605] | -89.44
Cc1cccc2[nH]c(-c3cccc(-c4ccc(NC(=O)C5CC(=O)Nc6ccccc65)cc4)c3)nc12 (stereo not drawn) [TCMDC-137098] | -77.35
CCc1ccc(CN2CCC(CN(c3ccc(N4CCOCC4)c(F)c3)S(=O)(=O)c3ccc(C(C)(C)CC)cc3)CC2)cc1 [TCMDC-135290] | -12.43
CS(=O)(=O)CCNCc1nc(-c2ccc3c(Nc4ccc(Oc5ccccn5)cc4)ccnc3c2)cs1 [TCMDC-138438] | -37.4
CCCCc1ccc2[nH]cc(C3=CCN(C)CC3)c2c1Br [TCMDC-138963] | 18.47
CC(=O)c1ccc(N2C(=O)C3C(Cc4ccc(OC(C)(C)C)cc4)NC4(C(=O)N(Cc5ccc(C(C)(C)C)cc5)c5ccccc54)C3C2=O)cc1 (stereo not drawn) [TCMDC-139773] | 1.15
COc1ccc(C2CCN(CCCCNC(=O)c3ccc(NC(=O)c4ccc(Cl)cc4)cc3)C2)c(OC)c1 (stereo not drawn) [TCMDC-138281] | 10.37
CN(C)c1ccnc2ccc(NC(=O)Nc3ccnc4ccccc34)cc12 [TCMDC-139749] | 70.09
O=C(/C=C/c1ccc(Cl)c(Cl)c1)N1CCC(CCN2CCC(c3c[nH]c4ccncc34)CC2)CC1 [TCMDC-140075] | 91.37
CCCCn1c(SC(C)C)nc2c(c1=O)C1(CCCCC1)Cc1ccccc1-2 [TCMDC-123893] | -5.467
CC(C)(C)c1ccc(CN2CCC(CNC(=O)c3cc(-c4cccc(F)c4)cs3)C2)cc1 (stereo not drawn) [TCMDC-134444] | 110.8
O=C(NCCCCN1CCC(c2cccc3ccccc23)CC1)c1ccc(-c2ccc(C(F)(F)F)cn2)cc1 [TCMDC-138570] | -25.01
CCS(=O)(=O)c1ccc(/C(=N/OC)c2ccc[nH]2)cc1 [TCMDC-139022] | -5.005
COc1ccc2nccc([C@@H](O)CN3CCC(NCc4ccc5c(n4)NCCC5)CC3)c2c1 [TCMDC-141460] | 44.65
CCNc1cc(C(=O)N[C@@H](Cc2cccc(F)c2)[C@H](O)CNC(C)CCCC(C)C)cc(N2CCCCS2(=O)=O)c1 (stereo partly drawn) [TCMDC-135307] | 42.64

Structure (SMILES) | % Inhibition [%]
O=C(Nc1ccc(Cl)cc1)Nc1ccc2nonc2c1 [TCMDC-124586] | -84.09
Cc1ccc(C2CCN(CCCCNC(=O)c3ccc(-c4ccc(C(F)(F)F)cc4)cc3)CC2)c(O)c1 [TCMDC-138538] | 45.11
O=C(Nc1ccc2nc3n(c(=O)c2c1)CCCCC3)C(=O)N1CCN(c2ccc(F)cc2)CC1 [TCMDC-125293] | -18.55
Cc1cccc2nc(-c3ccc(-c4ccc(NC(=O)Nc5ccsc5)cc4)s3)[nH]c12 [TCMDC-133209] | -24.83
COc1ccc(Cl)cc1N1CCN(CCCNC(=O)c2ccc(-c3nc4cc(Cl)c(F)cc4[nH]3)s2)CC1 [TCMDC-140102] | 7.975
O=C(Nc1ccon1)c1cc(-c2cccnc2)nc2ccc(Cl)cc12 [TCMDC-124360] | -4.584
Oc1ccc(CCNCCCCCCNCCc2ccc(Cl)cc2)c(Cl)c1O [TCMDC-131266] | 111.4
c1cn(CCCNc2ncc(-c3ccsc3)c(-c3nccs3)n2)cn1 [TCMDC-125364] | 29.61
CCCCCN1C(=O)C(c2ccccc2)(c2ccccc2)N=C1N [TCMDC-136877] | -32.2
COc1ccc(CNc2nccc3ccc(-c4ccc5nccn5c4)cc23)cc1 [TCMDC-133417] | -35.58
O=C(COc1ccccc1)N(Cc1ccc(-c2ccc(CNC3Cc4ccccc4C3)cc2)cc1)C1CCNCC1 [TCMDC-141450] | 110
COc1cc(Cc2cnc(N)nc2N)ccc1OCc1ccc(-c2ccccc2C#N)cc1 [TCMDC-138638] | -1.728
COC(=O)c1ccc(OCC(O)CO)cc1O (stereo not drawn) [TCMDC-123463] | 4.056
Cc1cc(N[C@@H](Cc2ccccc2)C(=O)NCCc2ccccc2)nc(NCC2CCCCC2)n1 [TCMDC-134934] | -20.83
NC1CCN(Cc2cccc(-c3ccc(-c4nc5ccc(C(F)(F)F)cc5[nH]4)cc3)c2)C1 (stereo not drawn) [TCMDC-133837] | 42.56
CCN1CCN(CCCNc2c3ccccc3nc3ccccc23)CC1 [TCMDC-137546] | 84.24
CN(CCN)Cc1cccc(-c2cccc(-c3nc4ccc(F)cc4[nH]3)c2)c1 [TCMDC-132822] | 48.31
CCCCCCCCc1c(C)[nH]c(C)c(Cl)c1=O [TCMDC-137538] | 68.39
CNCCCNc1ccnc2cc(Cl)ccc12 [TCMDC-125233] | 36.92
O=C(Nc1cccnc1)c1cc(-c2cccnc2)nc2ccc(Cl)cc12 [TCMDC-124361] | -11.56
COc1ccc2c(NN=Cc3cccc(Cl)c3)cc(C)nc2c1 [TCMDC-142080] | 55.62
CCN(CC)CCCN(CCCN(CC)CC)c1cc(C)nc(Nc2ccc(Br)cc2)n1 [TCMDC-138007] | 66.18

Structure (SMILES) | % Inhibition [%]
Cc1nc(N)nc(N)c1-c1ccc(Br)cc1 [TCMDC-137374] | -63.84
CCCC1(NC[C@@H](O)[C@H](Cc2ccccc2)NC(=O)c2cc(NCC)cc(N3CCCCS3(=O)=O)c2)CC1 [TCMDC-135192] | 21.27
Cn1c(NC(=O)c2ccc(CNC(=O)c3ccc(O)c(-c4ccc(Cl)c(Cl)c4)c3)cc2)nc2ccccc21 [TCMDC-140881] | -6.168
O=C(Nc1cccc(CN2CCCN(Cc3ccc(O)cc3)CC2)c1)c1ccc(Cl)c(Cl)c1 [TCMDC-141834] | -18.14
O=C(NCCCc1ccccc1)c1csc(C2CCCN(C(=O)c3ccc(O)c(-c4cccc5ccccc45)c3)C2)n1 (stereo not drawn) [TCMDC-140154] | -33.08
COc1ccc(-n2nc(C(=O)NCCC3=CCCCC3)c3ccccc3c2=O)cc1 [TCMDC-123609] | 10.78
CN(C)Cc1cccc(-c2ccc(NC(=O)c3ccc4c(=O)n(Cc5ccoc5)cnc4c3)cc2)c1 [TCMDC-132369] | 14.65
CCOC(=O)NCC(=O)Nc1cccc(-c2cccc(-c3nc4ccc(C(F)(F)F)cc4[nH]3)c2)c1 [TCMDC-137047] | -10.81
c1ccc(COc2ccc(C3CCCCC3)cc2)nc1 [TCMDC-131330] | 8.048
CN1CC=C(c2c[nH]c3ccc(OC(=O)c4ccccc4)cc23)C1 [TCMDC-139100] | -51.1
Cc1cccc2[nH]c(-c3ccc(-c4cccc(NC(=O)Nc5ccc6c(c5)OCO6)c4)cc3)nc12 [TCMDC-133166] | -1.928
O=C(Nc1ccc(C(F)(F)F)cc1)c1ccc(S(=O)(=O)NC2CCCN(CC3CCCCC3)C2)cc1 (stereo not drawn) [TCMDC-133678] | 5.433
Cc1cc(N2Cc3ccccc3C2)nc(Nc2ccc(S(=O)(=O)N3CCOCC3)cc2)n1 [TCMDC-134229] | -25.67
CNC(=O)c1cncc(/C=C/c2ccccc2S(N)(=O)=O)c1 [TCMDC-138266] | 49.76
S=C(NCCCCCN1CCC(c2c[nH]c3ccccc23)CC1)Nc1cccc(I)c1 [TCMDC-139203] | 89.1
CS(=O)(=O)O.Nc1nc(NCC2CCC(CNS(=O)(=O)c3cccc4ccccc34)CC2)nc2ccccc12 (stereo not drawn) [TCMDC-124251] | -1.432
COc1cc(C)nc2ccc(NC(=O)Nc3ccc4nc(C)cc(OC)c4c3)cc12 [TCMDC-139138] | 8.428
CNCCNCc1cccc(-c2ccc(-c3nc4c(C)cccc4[nH]3)cc2)c1 [TCMDC-132831] | 94.01
O=C(NC1CC1)c1ccc(N2CCC(Cc3ccccc3)CC2)c([N+](=O)[O-])c1 [TCMDC-123724] | 45.67
CC1(C)N=C(N)N=C(N)N1OCCc1ccc2ccccc2c1 [TCMDC-131755] | -0.2663
O=C(c1cc2ccccc2o1)N1CCc2cc3nccc(N4CCN5CCC[C@H]5C4)c3cc21 [TCMDC-140037] | -9.524
Oc1c(C(Nc2nc3ccccc3s2)c2ccc(OC(F)F)cc2)ccc2cccnc12 (stereo not drawn) [TCMDC-124379] | 115.4
